# According to PubChem BioAssay (Tox21):
# Unmarked numbers belong to inactive results. Active and inactive are the calls of the source. Calls follow the shape of the dose curve; as a rule, active = well fitted curve in the direction sought with a large enough effect in the repeat runs; inconclusive = weak or mixed curves; inactive = flat fitted curve, though single readings scatter.
# Assay: qHTS assay to test for compound auto fluorescence at 460 nm (blue) in HEK293 cell free culture (AID 720681); also: potency is read from the fitted curve at half-maximal effect
# Settings: cell-free medium, autofluorescence 405/460 nm (blue); series mostly up to 46 µM; fluorescence, % of fluorescent control: at the top concentration
# Method in brief: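 Blue fluorescence (Ex 405/Em 460 nm, triamterene-equivalent) was read immediately after pin transfer of compound or DMSO into medium (DMEM, 10% FBS) without cells.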
# % is scaled to controls: 0 for no effect and ±100 for the full control effect.
SMILES,"fluorescence, % of fluorescent control",Potency
OC1OC[C@@H](O)[C@H](O)[C@@H]1O (stereo not given in full),0.0049%,
CCN(CC)c1ccc(C(=C2C=CC(=[N+](CC)CC)C=C2)c2ccccc2)cc1,0.16%,
CC(CCc1ccc(O)cc1)NCC(O)c1ccc(O)cc1 (stereo not given),0.0942%,
CC(=O)Nc1c(I)c(C(=O)O)c(I)c(N(C)C(C)=O)c1I,0.392%,
C[C@]12C=CC(=O)N[C@@H]1CC[C@@H]1[C@@H]2CC[C@]2(C)[C@@H](C(=O)Nc3cc(C(F)(F)F)ccc3C(F)(F)F)CC[C@@H]12,0.0992%,
CCC(Oc1ccccc1)C(=O)N[C@@H]1C(=O)N2[C@@H]1SC(C)(C)[C@@H]2C(=O)O (stereo not given in full),-0.0637%,
COc1c(O[C@@H]2O[C@H](CO)[C@@H](O)[C@H](O)[C@H]2O)cc2c(c1OC)-c1ccc(SC)c(=O)cc1[C@@H](NC(C)=O)CC2,0.001% [at 18.6 µM],
CC[C@@H]1/C=C(\C)C[C@H](C)C[C@H](OC)[C@H]2O[C@@](O)(C(=O)C(=O)N3CCCC[C@H]3C(=O)O[C@H](/C(C)=C/[C@@H]3CC[C@@H](Cl)[C@H](OC)C3)[C@H](C)[C@@H](O)CC1=O)[C@H](C)C[C@@H]2OC,-0.0502%,
C[C@H](O)[C@H](O)[C@H]1CNc2nc(N)[nH]c(=O)c2N1,,12.6 µM (active)
COc1ccc(C[C@H](N)C(=O)N[C@H]2[C@@H](O)[C@H](n3cnc4c(N(C)C)ncnc43)O[C@@H]2CO)cc1,0.109%,
O=C(NNCNNC(=O)c1ccncc1)c1ccncc1,-0.0165%,
CC(O)[C@H]1CC[C@H]2[C@@H]3CC[C@@H]4C[C@@H](O)CC[C@]4(C)[C@H]3CC[C@]12C (stereo not given in full),0.0115%,
CCCCc1cc2c(=O)c(C(=O)OC)c[nH]c2cc1OCc1ccccc1,-0.0548%,
C=C[C@]1(C)C[C@@H](OC(=O)CSCCN(CC)CC)[C@]2(C)[C@H](C)CC[C@]3(CCC(=O)[C@H]32)[C@@H](C)[C@@H]1O,-0.0117%,
CCCCCCCCCCCCCCCCCC(=O)OCC(C)O (stereo not given),-0.0879%,
CCCCC[C@H](O)/C=C/[C@@H]1[C@H]2C/C(=C/CCCC(=O)O)O[C@H]2C[C@H]1O,0.033%,
CCOC(=O)[C@@H](N)CS,-0.0377%,
CC1(C)S[C@@H]2[C@H](NC(=O)C(N)c3ccccc3)C(=O)N2[C@H]1C(=O)OC1OC(=O)c2ccccc21 (stereo not given in full),0.387% [at 18.6 µM],
CN1CCc2c(c3ccccc3n2Cc2ccccc2)C1,0.0821% [at 18.6 µM],
CN(C)CCOc1ccccc1Cc1ccccc1 (tested in a mixture with another compound),0.0154%,
CCOC(=O)c1c[nH]c2cc(OCC(C)C)c(OCC(C)C)cc2c1=O,-0.142%,
CN(CCO)CC(O)Cn1cnc2c1c(=O)n(C)c(=O)n2C (stereo not given) (tested in a mixture with another compound),-0.109%,
FCOC(C(F)(F)F)C(F)(F)F,0.0113%,
CCN(CC)CCOc1ccc2nc(N(C)C)sc2c1,-0.0035%,
COc1cc(-c2ccc(-[n+]3nc(-c4ccccc4)nn3-c3ccc([N+](=O)[O-])cc3)c(OC)c2)ccc1-[n+]1nc(-c2ccccc2)nn1-c1ccc([N+](=O)[O-])cc1,-0.0202%,
COC(=O)[C@H]1[C@H]2C[C@@H]3c4[nH]c5ccccc5c4CCN3C[C@H]2C[C@@H](OC(=O)c2cc(OC)c(OC)c(OC)c2)[C@@H]1OC,2.63%,

# Assay: qHTS assay to test for compound auto fluorescence at 535 nm (green) in HEK293 cell free culture (AID 720682)
# Settings: cell-free medium, green autofluorescence 485/535 nm; series mostly up to 46 µM; activity change: at the top concentration
# Method in brief: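 Compounds were pin-transferred into cell-free DMEM with 10% FBS, and green fluorescence was read at excitation 485 nm and emission 535 nm. Intensities were expressed as fluorescein-equivalent values.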
SMILES,activity change,Potency
CCCCCC(O)/C=C/C=O (stereo not given),0.0218%,
O=C(Cn1c(=O)sc2ccc(Cl)cc21)N1CCN(CCO)CC1,-0.133%,
COc1ccc2c(c1)OC(C)(C)C(c1ccccc1)C2c1ccc(OCCN2CCCC2)cc1 (stereo not given),-0.025%,
CCCCCCOc1ccc(C(=N)N(CCCC)CCCC)c2ccccc12,-0.0905%,
C[C@H](N)C(=O)N[C@@H](C)P(=O)(O)O,0.0841%,
OC[C@H]1OC([S-])[C@H](O)[C@@H](O)[C@@H]1O.[Au+] (stereo not given in full),0.0732%,
CC[C@@H](C(=O)[C@@H](C)[C@@H](O)[C@H](C)[C@@H]1O[C@@H]([C@@H](CC)C(=O)O)CC[C@@H]1C)[C@H]1O[C@]2(C=C[C@@H](O)[C@]3(CC[C@@](C)([C@H]4CC[C@](O)(CC)[C@H](C)O4)O3)O2)[C@H](C)C[C@@H]1C,0.0401%,
C=C1CC[C@H](O)CC1=C/C=C1\CCC[C@]2(C)[C@@H]([C@H](C)CCCC(C)(C)O)CC[C@@H]12,0.0462%,
O=C(COc1ccc(Cl)cc1)OCCNC12CC3CC(CC(C3)C1)C2,-0.0528%,
CCOC(=O)Oc1c(OC)cc(C(=O)O[C@@H]2C[C@@H]3CN4CCc5c([nH]c6cc(OC)ccc56)[C@H]4C[C@@H]3[C@H](C(=O)OC)[C@H]2OC)cc1OC,"0.133% [at 18.6 µM, stronger effect = higher value]",
Nc1nc2[nH]cc(CCc3ccc(C(=O)N[C@@H](CCC(=O)O)C(=O)O)cc3)c2c(=O)[nH]1,-0.0121%,
CC(CC(c1ccccc1)c1ccccc1)NC(C)(C)C (stereo not given),0.0325%,
NC[C@@H]1O[C@H](O[C@H]2[C@@H](O)[C@H](O[C@@H]3[C@@H](O)[C@H](N)C[C@H](N)[C@H]3O[C@H]3O[C@H](CN)[C@@H](O)[C@H](O)[C@H]3N)O[C@@H]2CO)[C@H](N)[C@@H](O)[C@@H]1O,-0.0563%,
OC1OC[C@@H](O)[C@H](O)[C@@H]1O (stereo not given in full),0.132%,
CCN(CC)c1ccc(C(=C2C=CC(=[N+](CC)CC)C=C2)c2ccccc2)cc1,-0.005%,
CC(CCc1ccc(O)cc1)NCC(O)c1ccc(O)cc1 (stereo not given),0.0023%,
CC(=O)Nc1c(I)c(C(=O)O)c(I)c(N(C)C(C)=O)c1I,-0.071%,
C[C@]12C=CC(=O)N[C@@H]1CC[C@@H]1[C@@H]2CC[C@]2(C)[C@@H](C(=O)Nc3cc(C(F)(F)F)ccc3C(F)(F)F)CC[C@@H]12,-0.109%,
CCC(Oc1ccccc1)C(=O)N[C@@H]1C(=O)N2[C@@H]1SC(C)(C)[C@@H]2C(=O)O (stereo not given in full),-0.0108%,
COc1c(O[C@@H]2O[C@H](CO)[C@@H](O)[C@H](O)[C@H]2O)cc2c(c1OC)-c1ccc(SC)c(=O)cc1[C@@H](NC(C)=O)CC2,"-0.0149% [at 18.6 µM, stronger effect = higher value]",

SMILES,activity change,Potency
CC[C@@H]1/C=C(\C)C[C@H](C)C[C@H](OC)[C@H]2O[C@@](O)(C(=O)C(=O)N3CCCC[C@H]3C(=O)O[C@H](/C(C)=C/[C@@H]3CC[C@@H](Cl)[C@H](OC)C3)[C@H](C)[C@@H](O)CC1=O)[C@H](C)C[C@@H]2OC,-0.0084%,
C[C@H](O)[C@H](O)[C@H]1CNc2nc(N)[nH]c(=O)c2N1,0.23%,
COc1ccc(C[C@H](N)C(=O)N[C@H]2[C@@H](O)[C@H](n3cnc4c(N(C)C)ncnc43)O[C@@H]2CO)cc1,0.0047%,
O=C(NNCNNC(=O)c1ccncc1)c1ccncc1,0.0486%,
CC(O)[C@H]1CC[C@H]2[C@@H]3CC[C@@H]4C[C@@H](O)CC[C@]4(C)[C@H]3CC[C@]12C (stereo not given in full),0.0114%,
CCCCc1cc2c(=O)c(C(=O)OC)c[nH]c2cc1OCc1ccccc1,0.0492%,
C=C[C@]1(C)C[C@@H](OC(=O)CSCCN(CC)CC)[C@]2(C)[C@H](C)CC[C@]3(CCC(=O)[C@H]32)[C@@H](C)[C@@H]1O,-0.0844%,
CCCCCCCCCCCCCCCCCC(=O)OCC(C)O (stereo not given),-0.505%,
CCCCC[C@H](O)/C=C/[C@@H]1[C@H]2C/C(=C/CCCC(=O)O)O[C@H]2C[C@H]1O,0.0396%,
CCOC(=O)[C@@H](N)CS,-0.0236%,
CC1(C)S[C@@H]2[C@H](NC(=O)C(N)c3ccccc3)C(=O)N2[C@H]1C(=O)OC1OC(=O)c2ccccc21 (stereo not given in full),"0.0083% [at 18.6 µM, stronger effect = higher value]",
CN1CCc2c(c3ccccc3n2Cc2ccccc2)C1,"0.0687% [at 18.6 µM, stronger effect = higher value]",
CN(C)CCOc1ccccc1Cc1ccccc1 (tested in a mixture with another compound),0.0331%,
CCOC(=O)c1c[nH]c2cc(OCC(C)C)c(OCC(C)C)cc2c1=O,0.0619%,
CN(CCO)CC(O)Cn1cnc2c1c(=O)n(C)c(=O)n2C (stereo not given) (tested in a mixture with another compound),-0.14%,
FCOC(C(F)(F)F)C(F)(F)F,-0.196%,
CCN(CC)CCOc1ccc2nc(N(C)C)sc2c1,-0.234%,
COc1cc(-c2ccc(-[n+]3nc(-c4ccccc4)nn3-c3ccc([N+](=O)[O-])cc3)c(OC)c2)ccc1-[n+]1nc(-c2ccccc2)nn1-c1ccc([N+](=O)[O-])cc1,-0.0153%,
COC(=O)[C@H]1[C@H]2C[C@@H]3c4[nH]c5ccccc5c4CCN3C[C@H]2C[C@@H](OC(=O)c2cc(OC)c(OC)c(OC)c2)[C@@H]1OC,,inactive
